Test results published in PubChem BioAssay AID1159580 (chemical genetic matrix, 2015).
About 2,000 (36%) of roughly 5,500 compounds were called active. Roughly 18% stayed inconclusive and do not appear here. Rule as the data show it: active = normalized growth mostly below about 0.91 (no sharp cut-off); inconclusive = no clear call, values can overlap the other calls; inactive = mostly above about 0.92. The list shows a part of the results.

Experiment: chemical genetic growth profiling, strain panel (AID 1159580);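 also: tested at 20 µM; growth read once vehicle control cultures reached saturation at 30 °C; 1 = growth at the plate median or of vehicle wells; lower values mean less growth of the strain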
Conditions: S. cerevisiae deletion strains, growth OD

Measured: normalized growth

CC1=C(C/C=C(\C)CCC[C@H](C)CCC[C@H](C)CCCC(C)C)C(=O)c2ccccc2C1=O
inactive: locus YAL021C, strain ccr4, stronger effect = lower value 0.99 | locus YAL026C, strain drs2, stronger effect = lower value 0.99 | locus YAL030W, strain snc1, stronger effect = lower value 0.995 | locus YBL061C, strain skt5, stronger effect = lower value 0.997 | locus YBR009C, strain hhf1, stronger effect = lower value 0.977 | locus YBR023C, strain chs3, stronger effect = lower value 0.996 | locus YBR171W, strain sec66, stronger effect = lower value 0.993 | locus YBR231C, strain swc5, stronger effect = lower value 0.989 | locus YBR279W, strain paf1, stronger effect = lower value 0.994 | locus YCL011C, strain gbp2, stronger effect = lower value 0.977 | locus YCL016C, strain dcc1, stronger effect = lower value 0.985 | locus YCL061C, strain MRC1, stronger effect = lower value 0.987 | locus YCL069W, strain vba3, stronger effect = lower value 0.979 | locus YCR088W, strain abp1, stronger effect = lower value 1 | locus YDL005C, strain med2, stronger effect = lower value 0.965 | locus YDL040C, strain nat1, stronger effect = lower value 1 | locus YDR001C, strain nth1, stronger effect = lower value 0.993 | locus YDR069C, strain doa4, stronger effect = lower value 0.975 | locus YDR159W, strain sac3, stronger effect = lower value 0.981 | locus YDR195W, strain ref2 0.963 | locus YDR297W, strain sur2, stronger effect = lower value 0.993 | locus YDR334W, strain swr1, stronger effect = lower value 0.955 | locus YDR335W, strain msn5, stronger effect = lower value 0.99 | locus YDR392W, strain spt3, stronger effect = lower value 0.962 | locus YEL003W, strain gim4, stronger effect = lower value 0.977 | locus YEL037C, strain rad23, stronger effect = lower value 0.994 | locus YEL061C, strain CIN8 (second series), stronger effect = lower value 0.992 | locus YER015W, strain faa2, stronger effect = lower value 0.991 | locus YER016W, strain bim1, stronger effect = lower value 0.982 | locus YER111C, strain swi4, stronger effect = lower value 1 | locus YER155C, strain BEM2 (second series), stronger effect = lower value 0.993 | locus YFR010W, strain ubp6, stronger effect = lower value 0.974 | locus YGL167C, strain pmr1, stronger effect = lower value 0.989 | locus YGL173C, strain kem1, stronger effect = lower value 0.99 | locus YGL227W, strain vid30, stronger effect = lower value 0.997 | locus YGL240W, strain doc1, stronger effect = lower value 0.956 | locus YGL253W, strain hxk2, stronger effect = lower value 1 | locus YHR013C, strain ard1, stronger effect = lower value 0.975 | locus YHR027C, strain rpn1, stronger effect = lower value 0.984 | locus YHR030C, strain SLT2, stronger effect = lower value 0.986 | locus YHR079C, strain IRE1, stronger effect = lower value 0.992 | locus YHR142W, strain chs7, stronger effect = lower value 1 | locus YJL092W, strain hpr5, stronger effect = lower value 0.982 | locus YJL095W, strain BCK1 (second series), stronger effect = lower value 0.995 | locus YJL095W, strain BCK1, stronger effect = lower value 0.998 | locus YJL115W, strain asf1, stronger effect = lower value 0.968 | locus YJL129C, strain trk1, stronger effect = lower value 0.984 | locus YJL154C, strain vps35, stronger effect = lower value 0.984 | locus YJL164C, strain tpk1, stronger effect = lower value 0.974 | locus YJL166W, strain qcr8, stronger effect = lower value 1 | locus YJL187C, strain SWE1, stronger effect = lower value 0.979 | locus YJR066W, strain TOR1, stronger effect = lower value 0.943 | locus YKL160W, strain elf1, stronger effect = lower value 0.998 | locus YKR026C, strain gcn3, stronger effect = lower value 0.996 | locus YKR091W, strain srl3, stronger effect = lower value 0.985 | locus YLL001W, strain dnm1, stronger effect = lower value 0.992 | locus YLL026W, stronger effect = lower value 0.996 | locus YLL041C, strain sdh2, stronger effect = lower value 0.99 | locus YLR027C, strain aat2, stronger effect = lower value 0.992 | locus YLR113W, strain HOG1, stronger effect = lower value 0.953 | locus YLR221C, strain rsa3, stronger effect = lower value 0.981 | locus YLR258W, strain gsy2, stronger effect = lower value 0.983 | locus YLR262C, strain YPT6 (second series), stronger effect = lower value 0.899 | locus YLR320W, strain mms22, stronger effect = lower value 0.992 | locus YLR342W, strain FKS1, stronger effect = lower value 0.999 | locus YLR357W, strain rsc2, stronger effect = lower value 1 | locus YLR370C, strain arc18, stronger effect = lower value 0.99 | locus YLR384C, strain iki3, stronger effect = lower value 0.988 | locus YML120C, strain ndi1, stronger effect = lower value 0.998 | locus YMR058W, strain fet3, stronger effect = lower value 0.973 | locus YMR125W, strain sto1, stronger effect = lower value 0.978 | locus YMR129W, stronger effect = lower value 0.985 | locus YMR205C, strain PFK2, stronger effect = lower value 0.981 | locus YMR231W, strain pep5, stronger effect = lower value 0.99 | locus YNL071W, strain lat1, stronger effect = lower value 0.972 | locus YNL183C, strain NPR1, stronger effect = lower value 0.947 | locus YNL209W, strain ssb2, stronger effect = lower value 0.983 | locus YNL248C, strain rpa49, stronger effect = lower value 0.977 | locus YNL322C, strain KRE1 (second series), stronger effect = lower value 0.998 | locus YNR049C, strain mso1, stronger effect = lower value 1 | locus YOR001W, strain rrp6, stronger effect = lower value 1 | locus YOR070C, strain gyp1, stronger effect = lower value 0.988 | locus YOR080W, strain dia2, stronger effect = lower value 0.986 | locus YOR083W, strain WHI5, stronger effect = lower value 0.992 | locus YOR106W, strain vam3, stronger effect = lower value 0.964 | locus YOR231W, strain MKK1, stronger effect = lower value 0.979 | locus YOR265W, strain rbl2, stronger effect = lower value 0.985 | locus YOR270C, strain vph1, stronger effect = lower value 0.871 | locus YOR290C, strain snf2, stronger effect = lower value 0.987 | locus YPL051W, strain arl3, stronger effect = lower value 0.988 | locus YPL078C, strain atp4, stronger effect = lower value 0.996 | locus YPL106C, strain sse1, stronger effect = lower value 0.871 | locus YPL240C, strain hsp82, stronger effect = lower value 0.97 | locus YPL256C, strain CLN2, stronger effect = lower value 0.944
active: locus YDR137W, strain rgp1, stronger effect = lower value 0.772
